PubChem BioAssay AID1159580 (chemical genetic matrix, 2015)
Several values for one entry are separate records, joined by “and”; a condition that tells them apart may be missing. Equal values may be shown once. Screen size: about 5,500 compounds; about 2,000 (36%) were called active. Another 18% or so got no clear call; they are omitted. Rule as the data show it: active = normalized growth mostly below about 0.91 (no sharp cut-off); inconclusive = no clear call, values can overlap the other calls; inactive = mostly above about 0.92. The list shows a part of the results.

Assay: chemical genetic growth profiling, strain panel (AID 1159580);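 also: tested at 20 µM; growth read once vehicle control cultures reached saturation at 30 °C; 1 = growth at the plate median or of vehicle wells; lower values mean less growth of the strain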
Details: growth OD

Measured: normalized growth

Nc1ccc(C(=O)O)c(O)c1
inactive: S. cerevisiae deletion strains, locus YKL009W, strain mrt4, stronger effect = lower value 1 | S. cerevisiae deletion strains, locus YKL068W, stronger effect = lower value 0.999 | S. cerevisiae deletion strains, locus YKL085W, strain MDH1 (second series), stronger effect = lower value 0.995 | S. cerevisiae deletion strains, locus YKL085W, strain MDH1, stronger effect = lower value 0.995 | S. cerevisiae deletion strains, locus YKL160W, strain elf1, stronger effect = lower value 0.947 | S. cerevisiae deletion strains, locus YKL190W, strain CNB1, stronger effect = lower value 1.01 | S. cerevisiae deletion strains, locus YKR001C, strain vps1, stronger effect = lower value 0.992 | S. cerevisiae deletion strains, locus YKR026C, strain gcn3, stronger effect = lower value 0.994 | S. cerevisiae deletion strains, locus YKR091W, strain srl3, stronger effect = lower value 0.989 | S. cerevisiae deletion strains, locus YLL001W, strain dnm1, stronger effect = lower value 0.924 | S. cerevisiae deletion strains, locus YLL026W, stronger effect = lower value 1 | S. cerevisiae deletion strains, locus YLL041C, strain sdh2, stronger effect = lower value 0.992 | S. cerevisiae deletion strains, locus YLR027C, strain aat2, stronger effect = lower value 1 | S. cerevisiae deletion strains, locus YLR039C, strain RIC1, stronger effect = lower value 1.02 | S. cerevisiae deletion strains, locus YLR058C, strain SHM2, stronger effect = lower value 1.01 | S. cerevisiae deletion strains, locus YLR102C, strain apc9, stronger effect = lower value 0.998 | S. cerevisiae deletion strains, locus YLR113W, strain HOG1, stronger effect = lower value 1.03 and 1.02 | S. cerevisiae deletion strains, locus YLR221C, strain rsa3, stronger effect = lower value 0.968 | S. cerevisiae deletion strains, locus YLR258W, strain gsy2, stronger effect = lower value 1.01 | S. cerevisiae deletion strains, locus YLR262C, strain YPT6 (second series), stronger effect = lower value 0.961 | S. cerevisiae deletion strains, locus YLR262C, strain YPT6, stronger effect = lower value 1.06 | S. cerevisiae deletion strains, locus YLR268W, strain sec22, stronger effect = lower value 0.99 | S. cerevisiae deletion strains, locus YLR320W, strain mms22, stronger effect = lower value 0.954 | S. cerevisiae deletion strains, locus YLR330W, strain CHS5, stronger effect = lower value 1.01 | S. cerevisiae deletion strains, locus YLR342W, strain FKS1 (second series), stronger effect = lower value 1.04 | S. cerevisiae deletion strains, locus YLR342W, strain FKS1, stronger effect = lower value 0.997 | S. cerevisiae deletion strains, locus YLR357W, strain rsc2, stronger effect = lower value 0.955 | S. cerevisiae deletion strains, locus YLR370C, strain arc18, stronger effect = lower value 0.995 | S. cerevisiae deletion strains, locus YLR371W, strain rom2, stronger effect = lower value 0.997 | S. cerevisiae deletion strains, locus YLR384C, strain iki3, stronger effect = lower value 0.994 | S. cerevisiae deletion strains, locus YLR418C, strain cdc73, stronger effect = lower value 0.996 | S. cerevisiae deletion strains, locus YML016C, strain PPZ1, stronger effect = lower value 1.01 | S. cerevisiae deletion strains, locus YML032C, strain rad52, stronger effect = lower value 1 | S. cerevisiae deletion strains, locus YML120C, strain ndi1, stronger effect = lower value 0.978 | S. cerevisiae deletion strains, locus YML124C, strain tub3, stronger effect = lower value 0.996 | S. cerevisiae deletion strains, locus YMR058W, strain fet3, stronger effect = lower value 0.995 | S. cerevisiae deletion strains, locus YMR078C, strain ctf18, stronger effect = lower value 1 | S. cerevisiae deletion strains, locus YMR125W, strain sto1, stronger effect = lower value 0.945 | S. cerevisiae deletion strains, locus YMR129W, stronger effect = lower value 0.999 | S. cerevisiae deletion strains, locus YMR205C, strain PFK2, stronger effect = lower value 0.939 | S. cerevisiae deletion strains, locus YMR223W, strain ubp8, stronger effect = lower value 1 | S. cerevisiae deletion strains, locus YMR231W, strain pep5, stronger effect = lower value 0.985 | S. cerevisiae deletion strains, locus YMR263W, strain SAP30, stronger effect = lower value 1 | S. cerevisiae deletion strains, locus YMR307W, strain GAS1, stronger effect = lower value 0.991 | S. cerevisiae deletion strains, locus YNL067W, strain RPL9B, stronger effect = lower value 1.01 | S. cerevisiae deletion strains, locus YNL071W, strain lat1, stronger effect = lower value 0.986 | S. cerevisiae deletion strains, locus YNL153C, strain GIM3, stronger effect = lower value 0.998 | S. cerevisiae deletion strains, locus YNL183C, strain NPR1, stronger effect = lower value 0.959 and 0.981 | S. cerevisiae deletion strains, locus YNL209W, strain ssb2, stronger effect = lower value 0.997 | S. cerevisiae deletion strains, locus YNL233W, strain BNI4, stronger effect = lower value 0.998 | S. cerevisiae deletion strains, locus YNL248C, strain rpa49, stronger effect = lower value 0.967 | S. cerevisiae deletion strains, locus YNL250W, strain rad50, stronger effect = lower value 1 | S. cerevisiae deletion strains, locus YNL271C, strain bni1, stronger effect = lower value 0.985 | S. cerevisiae deletion strains, locus YNL298W, strain CLA4, stronger effect = lower value 0.989 | S. cerevisiae deletion strains, locus YNL307C, strain MCK1, stronger effect = lower value 1 | S. cerevisiae deletion strains, locus YNL322C, strain KRE1 (second series), stronger effect = lower value 0.977 | S. cerevisiae deletion strains, locus YNL322C, strain KRE1, stronger effect = lower value 1.01 | S. cerevisiae deletion strains, locus YNR049C, strain mso1, stronger effect = lower value 0.994 | S. cerevisiae deletion strains, locus YNR052C, strain pop2, stronger effect = lower value 0.998 | S. cerevisiae deletion strains, locus YOL006C, strain TOP1, stronger effect = lower value 1.04 | S. cerevisiae deletion strains, locus YOL012C, strain htz1 0.886 | S. cerevisiae deletion strains, locus YOL147C, strain pex11, stronger effect = lower value 0.999 | S. cerevisiae deletion strains, locus YOR001W, strain rrp6, stronger effect = lower value 1.04 | S. cerevisiae deletion strains, locus YOR061W, strain CKA2, stronger effect = lower value 1.01 | S. cerevisiae deletion strains, locus YOR069W, strain VPS5, stronger effect = lower value 1.01 | S. cerevisiae deletion strains, locus YOR070C, strain gyp1, stronger effect = lower value 0.995 | S. cerevisiae deletion strains, locus YOR080W, strain dia2, stronger effect = lower value 1 | S. cerevisiae deletion strains, locus YOR083W, strain WHI5, stronger effect = lower value 0.945 | S. cerevisiae deletion strains, locus YOR106W, strain vam3, stronger effect = lower value 0.999 | S. cerevisiae deletion strains, locus YOR136W, strain idh2, stronger effect = lower value 0.992 | S. cerevisiae deletion strains, locus YOR144C, strain elg1, stronger effect = lower value 0.996 | S. cerevisiae deletion strains, locus YOR184W, strain ser1, stronger effect = lower value 0.997 | S. cerevisiae deletion strains, locus YOR231W, strain MKK1, stronger effect = lower value 1.01 and 1.04 | S. cerevisiae deletion strains, locus YOR265W, strain rbl2, stronger effect = lower value 0.997 | S. cerevisiae deletion strains, locus YOR270C, strain vph1, stronger effect = lower value 0.987 | S. cerevisiae deletion strains, locus YOR290C, strain snf2, stronger effect = lower value 0.963 | S. cerevisiae deletion strains, locus YOR316C, strain cot1, stronger effect = lower value 0.997 | S. cerevisiae deletion strains, locus YPL051W, strain arl3, stronger effect = lower value 0.979 | S. cerevisiae deletion strains, locus YPL055C, strain LGE1, stronger effect = lower value 1.01 | S. cerevisiae deletion strains, locus YPL078C, strain atp4, stronger effect = lower value 0.946 | S. cerevisiae deletion strains, locus YPL106C, strain sse1, stronger effect = lower value 0.968 | S. cerevisiae deletion strains, locus YPL240C, strain hsp82, stronger effect = lower value 0.991 | S. cerevisiae deletion strains, locus YPL241C, strain CIN2, stronger effect = lower value 1.01 | S. cerevisiae deletion strains, locus YPL256C, strain CLN2, stronger effect = lower value 1.03 and 1.04 | S. cerevisiae deletion strains, locus YPR119W, strain clb2, stronger effect = lower value 0.998 | S. cerevisiae deletion strains, locus YPR141C, strain kar3, stronger effect = lower value 0.999 | S. cerevisiae deletion strains, locus YPR163C, strain tif3, stronger effect = lower value 0.99 | S. cerevisiae deletion strains, locus YPR167C, strain met16, stronger effect = lower value 1.01 | S. cerevisiae deletion strains, strain wtn01, stronger effect = lower value 0.984 | S. cerevisiae strains, strain wild type, stronger effect = lower value 1.01
